Test results taken from PubChem BioAssay.
Measured potencies and affinities stand elsewhere. Records with an inconclusive call do not appear. Calls of active or inactive are those of the source. Unless noted, the rule behind the calls is not given here.

Legend:
[1] = inhibitors of PAX8-driven TPO luciferase reporter, dose response, RMG-I cells, cherry-pick (AID 687027;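 active = every replicate test run called active, with the signal dropping as expected and potency within twice the top valid dose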); details: RMG-I TPO-Luc reporter, SteadyGlo luminescence, 24 h; series mostly up to 35 µM
[2] = cytotoxicity in PAX8-dependent RMG-1 cells, dose response, cell-based, cherry-pick (AID 687029;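 active = signal drop whose fitted half-maximal concentration is at most twice the top valid dose, in every test run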;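 note: cells exposed to compound for 96 hours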); details: RMG-1 viability, CellTiterGlo ATP luminescence, 96 h; series mostly up to 35 µM
[3] = cytotoxicity in IOSE-T80 ovarian epithelial cells, dose response, selectivity assay for PAX8 inhibitor project, cell-based, cherry-pick (AID 687032;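 active = fitted half-maximal concentration for viability loss no higher than twice the top valid dose, in every repeat run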;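 note: cells exposed to compound for 96 h before reading; 0% = neutral control wells and -100% = 2 µM mitoxantrone kill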); details: CellTiterGlo ATP luminescence, 96 h; series mostly up to 35 µM
[4] = inhibitors of CMV-promoter luciferase reporter, dose response, counter-screen for Pax8 inhibitor project, cell-based, HEK293, luminescence, dry powder (AID 743020;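 active = signal-lowering compounds whose fitted half-maximal concentration is at or below twice the top tested dose in every run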;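 note: HEK293 cells stably expressing the CMV luciferase reporter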); details: SteadyGlo luminescence, 24 h; series mostly up to 35 µM
[5] = non-specific cell cytotoxicity, dose response, cytotoxicity control for PAX8 inhibitor project, plate reader, dry powder samples (AID 743021); details: cell line, non-specific cytotoxicity counter-screen; series mostly up to 35 µM
[6] = HepG2 cell cytotoxicity, dose response, cytotoxicity control, cherry-picks, set 2 (AID 687002;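 active = a dose-response fit showing signal loss, with half-maximal concentration no higher than twice the top tested dose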); details: HepG2 viability, ATP luminescence (CellTiter-Glo), 48 h; series mostly up to 26 µM
[7] = HeLa cell cytotoxicity, dose response, cytotoxicity control, ATP luminescence, cherry-pick samples (AID 687004;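 active = a fitted half-maximal concentration no higher than twice the top valid tested dose, with signal falling as cells die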;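 note: 0% = neutral control median and -100% = staurosporine 10 µM control median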); details: HeLa viability, ATP luminescence (CellTiter-Glo), 48 h; series mostly up to 26 µM
[8] = IGROV1 ovarian cancer cell cytotoxicity, dose response, PAX8 inhibitor project, plate reader, dry powder samples (AID 743043); details: series mostly up to 35 µM;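 note: more negative means fewer viable cells or more cytotoxicity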
[9] = NIH:OVCAR-3 ovarian cancer cell cytotoxicity, dose response, PAX8 inhibitor project, plate reader, dry powder samples (AID 743044); details: NIH:OVCAR-3 ovarian cancer cell viability; max activity: at 35 µM, hits give low values unless noted; series mostly up to 50 µM
[10] = IOSE-T80 ovarian epithelial cell cytotoxicity, dose response, cytotoxicity control for PAX8 inhibitor project, plate reader, dry powder samples (AID 743045); details: IOSE-T80 ovarian epithelial cells; series mostly up to 35 µM;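 note: 0% = neutral control median and -100% = positive control median; more negative values mean more cell killing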
[11] = cytotoxicity in OVCAR8 ovarian cancer cells, dose response, PAX8 project, cell-based, plate reader, dry powder samples (AID 743197); details: series mostly up to 35 µM
[12] = A2780 ovarian cancer cell cytotoxicity, dose response, cytotoxicity control, plate reader, dry powder samples (AID 743046); details: series mostly up to 35 µM;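 note: 0% = neutral control wells and -100% = cytotoxic reference compound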

Measured: max activity

O=C1/C(=C\c2ccco2)SC(=S)N1c1ccc(O)cc1
inactive: [1] | [2] | [3] | [4] | [5]

O=C(c1cccs1)N1C[C@H](O)[C@@H](n2cc(C3CC3)nn2)C[C@@H]1c1ccccc1
inactive: [1] | [2] | [3] | [4] | [5]

O=C(CSc1ncccc1-c1nc2ccccc2[nH]1)N1CCc2ccccc21
inactive: [1]

Cn1c(SCC(=O)c2ccccc2)nnc1-c1ccccn1
inactive: [1]

c1ccc(COc2ccc(OCCN3CCCCC3)cc2)cc1
inactive: [1] | [2] | [3] | [4] | [5]

O=C(CCCC(=O)OCC(Cl)=C(Cl)Cl)Nc1ccc(F)cc1
inactive: [1] | [2] | [3] | [4] | [5]

CC1CCCC(NC(=O)COC(=O)c2ccccc2Sc2ccccc2C#N)C1C (stereo not drawn)
inactive: [1] | [2] | [3] | [4] | [5]

O=C(NC1CCCCC1)C(c1ccc(F)cc1)N(Cc1ccco1)C(=O)CN1C(=O)c2ccccc2S1(=O)=O (stereo not drawn)
inactive: [1] | [2] | [3] | [4] | [5]

Cn1cc(/C=C(\C(=O)O)C(C(=O)O)=C2CCCCC2)c2ccccc21
inactive: [1] | [2] | [3] | [4] | [5]

COCCNC(=O)C/C(C)=N/NC(=O)C(=O)NC1CCCCC1
inactive: [1] | [2] | [3] | [4] | [5]

CCOc1ccc2c(CC)cc(=O)oc2c1OCC
inactive: [1] | [2] | [3] | [4] | [5]

C[C@H](CO)N1C[C@H](C)[C@H](CN(C)C(=O)Nc2ccc3c(c2)OCO3)Oc2ncc(C#CC(C)(C)O)cc2C1=O
inactive: [6] | [7]

O=C(CSc1ncnc2c1cnn2-c1cccc(Cl)c1)NCC1CCCO1 (stereo not drawn)
inactive: [6] | [7]

Fc1ccccc1NC(=S)NN(Cc1ccccc1)c1ccccc1
inactive: [6] | [7]

C[C@H](CO)N1C[C@H](C)[C@@H](CN(C)S(=O)(=O)c2cn(C)cn2)Oc2c(NC(=O)Nc3ccccc3)cccc2C1=O
inactive: [6] | [7]

CCOc1ccc(C(=O)Nc2ccc(Cc3ccncc3)cc2)cc1Br
inactive: [1] | [2] | [3] | [4] | [5]

CCOC(=O)NC(=S)Nc1ccc(C(C)(C)C)cc1
inactive: [6] | [7]

Cc1c(Cl)cccc1NC(=S)NCCc1ccc(Cl)cc1
inactive: [6] | [7]

N/C(=N\OS(=O)(=O)c1cccc([N+](=O)[O-])c1)c1ccncc1
inactive: [1] | [2] | [3] | [4] | [5]

Cc1ccccc1Cn1cnc2ccccc2c1=O
inactive: [1] | [2] | [3] | [4] | [5]

CC=Cc1ccc2n(c1=O)C[C@@H]1[C@@H](CO)[C@H](C(=O)N3CCc4ccccc4C3)N(C(=O)C3CC3)[C@H]21 (mixture of isomers)
inactive: [6] | [7]

CCOc1ccc2ccccc2c1/C=N\NC(=O)OC
inactive: [1] | [2]

Cc1cccc2sc(N3CCN(C(=O)c4cccs4)CC3)nc12
inactive: [6] | [7]

Cc1ccc(NC(=O)NC(=O)COc2ccc(Cl)cc2Cl)c(C)c1
inactive: [1] | [2] | [3] | [4] | [5]

COc1cccc(NC(=S)NC(=O)Cc2ccc(Cl)cc2)c1
inactive: [6] | [7]

CCCCN1C(=S)NC[C@@H]1Cc1ccccc1
inactive: [6] | [7]

COc1cccc(NC(=S)N2CCC(Cc3ccccc3)CC2)c1
inactive: [6] | [7]

COC(=O)C1=C(C)N(Cc2ccccc2)C(=S)NC1c1cccc(Br)c1 (stereo not drawn)
inactive: [6] | [7]

CN(CC(=O)Nc1cccc(F)c1)C(=O)CCCc1cccs1
inactive: [1] | [2] | [3] | [4] | [5]

Cc1ccc(NC(=O)C2CC(=O)N/C(=N/N=C/c3ccco3)S2)cc1C (stereo not drawn)
inactive: [1] | [2] | [3] | [4] | [5]

COc1ccc(N2CCN(C(=O)Cc3cccs3)CC2)cc1
inactive: [6] | [7]

C[C@@H]1CCCCO[C@@H](CN(C)CC2CCCCC2)[C@H](C)CN([C@H](C)CO)C(=O)c2cc(NC(=O)Nc3ccccc3)ccc2O1
inactive: [1] | [2] | [3] | [4] | [5] | [8] | [9] -37.2% [at 4.2 µM, hits give low values] | [10] | [11]

C[C@H](O)C#Cc1ccc([C@@H]2[C@@H](CO)N3CCCCN(S(=O)(=O)c4ccccc4)C[C@H]23)cc1
inactive: [1] | [2] | [3] | [4] | [5] | [8] | [9] 11.5% [at 0.26 µM, hits give low values] | [10] | [12] | [11]

O=C(Cc1ccccn1)N[C@@H]1CC[C@@H](CCn2cc(-c3ccccc3)nn2)O[C@H]1CO
inactive: [1] | [2] | [3] | [4] | [5] | [8] | [9] 6.29% | [10] | [12] | [11]

COc1ccc(CN2C(=O)C(CC(=O)NCCCCc3ccccc3)CC(C(=O)N3CCOCC3)=C2C)cc1 (stereo not drawn)
inactive: [1] | [2] | [3] | [4] | [5]

Cc1csc(NC(=O)C(C)Oc2ccc(Br)cc2)n1 (stereo not drawn)
inactive: [1] | [2] | [3] | [4] | [5]

COc1ccc2c3c([nH]c2c1)[C@@H](CO)N(C(=O)C1CC1)CC31CN(Cc2nccs2)C1
inactive: [1] | [2] | [3] | [4] | [5] | [8] | [9] 23.4% [at 4.2 µM, hits give low values] | [10] | [12] | [11]

O=C(NC1CCCC1)N1CCCCN2[C@@H](CO)[C@@H](c3ccc(/C=C/c4ccccc4)cc3)[C@@H]2C1
inactive: [1] | [2] | [3] | [4] | [5] | [8] | [9] 28.4% [at 2.1 µM, hits give low values] | [10] | [11]

O=C(C[C@H]1C[C@H]2c3cc(NS(=O)(=O)c4ccc(F)cc4)ccc3O[C@H]2[C@H](CO)O1)NCc1ccc(-c2ccccc2)cc1
inactive: [1] | [2] | [3] | [4] | [5] | [8] | [9] 10.6% [at 1 µM, hits give low values] | [10] | [12] | [11]

C[C@@H]1CN([C@@H](C)CO)C(=O)c2cccc(NS(=O)(=O)c3ccc(F)cc3)c2O[C@H]1CN(C)Cc1ccc(-c2ccccc2)cc1
inactive: [1] | [2] | [3] | [4] | [5] | [8] | [9] 17.5% | [10] | [12] | [11]

CN(C)C(=O)c1cccc(-c2ccccc2[C@@H]2[C@@H](C#N)N(C(=O)C3CC3)[C@H]2CO)c1
inactive: [1] | [2] | [3] | [4] | [5] | [8] | [9] 12.7% [at 0.26 µM, hits give low values] | [10] | [12] | [11]

Cc1ccc(-c2ccc([C@@H]3[C@@H]4CN(Cc5ccccc5F)C[C@H]3N4)cc2)cc1
inactive: [1] | [2] | [3] | [4] | [9] -28% | [10] | [11]

O=C(Cc1ccccn1)NCC[C@@H]1CC[C@H](NC(=O)Nc2ccc(C(F)(F)F)cc2)[C@@H](CO)O1
inactive: [1] | [2] | [3] | [4] | [5] | [8] | [9] -10.6% [at 16 µM, hits give low values] | [10] | [12] | [11]

COc1ccccc1NC(=O)N1CCCCN2[C@H](CO)[C@H](c3ccc(-c4ccc(C)cc4)cc3)[C@H]2C1
inactive: [1] | [2] | [3] | [4] | [5] | [8] | [9] 15.5% [at 1 µM, hits give low values] | [10] | [12] | [11]

C[C@H]1CN([C@@H](C)CO)C(=O)c2cccc(NC(=O)Nc3ccc(C(F)(F)F)cc3)c2O[C@H]1CN(C)C(=O)NC1CCCCC1
inactive: [1] | [2] | [3] | [4] | [5] | [8] | [9] -14.7% [at 8 µM, hits give low values] | [10]

CC=Cc1ccc2n(c1=O)C[C@H]1[C@H](CO)[C@@H](C(=O)NC3CCC3)N(CC)[C@@H]21 (mixture of isomers)
inactive: [1] | [2] | [3] | [4] | [5] | [8] | [9] 9.45% | [10] | [12] | [11]

C[C@H]1CCCCO[C@@H](CN(C)Cc2ccc(C(=O)O)cc2)[C@@H](C)CN([C@@H](C)CO)C(=O)c2cc(NS(=O)(=O)c3ccc(Cl)cc3)ccc2O1
inactive: [1] | [2] | [3] | [4] | [5] | [8] | [9] 4.48% | [10] | [12] | [11]

COc1ccc(NC(=O)N2CCCCN3[C@@H](CO)[C@@H](c4ccc(C5=CCCC5)cc4)[C@@H]3C2)cc1
inactive: [1] | [2] | [3] | [4] | [5] | [8] | [10]

C[C@@H]1CN([C@@H](C)CO)C(=O)c2cc(NC(=O)Nc3ccccc3)ccc2O[C@@H](C)CCCCO[C@H]1CN(C)Cc1ccc(Cl)c(Cl)c1
inactive: [1] | [2] | [3] | [4] | [5] | [8] | [9] -10.5% [at 8 µM, hits give low values] | [10] | [11]

O=C(C[C@H]1C[C@@H]2c3cc(NC(=O)C4CCOCC4)ccc3O[C@@H]2[C@@H](CO)O1)NCc1ccc(Oc2ccccc2)cc1
inactive: [1] | [2] | [3] | [4] | [8] | [9] -14.4% [at 4.2 µM, hits give low values] | [10] | [12] | [11]

CN1[C@@H]2Cn3c(ccc(-c4ccccc4)c3=O)[C@H]1[C@@H](C(=O)NC1CCCCC1)[C@@H]2CO
inactive: [1] | [2] | [3] | [4] | [5] | [8] | [9] -24.4% | [10] | [12] | [11]
